# Lassa entry inh = Lassa virus entry inhibition. Potency, µM (highest dose often 37.9 µM), without a hit: at the highest dose activity change, negative = inhibition, hits mostly inhibitors. hit rate 1.2% among 300,000. Lassa virus pseudotype entry inhibition, cell reporter; calls by dose curve; tested in HEK293 cells; note: potency is the fitted concentration of half-maximal effect; % is set by controls: 0 for no effect and ±100 for the full control effect; nearly all actives have a fitted effect of over 50% in size
# Cycloheximide cs = counter-screen hit for Shiga toxin inhibitors, cycloheximide; cell reporter, cycloheximide protein synthesis inhibition counterscreen; max response, %; hit rate 12% among 300,000; in the data active = max response mostly above about 13%, no sharp cut-off; inactive = mostly below about 14%; note: read at 38.3 µM for the half of the compounds with a filed dose; 0% is about no effect
# Pf growth 48h = inhibits P. falciparum growth in the first generation, 48 h; P. falciparum luciferase growth in erythrocytes, 48 h; Potency, µM (highest dose often 28.7 µM), without a hit: at the top dose activity change, negative = inhibition, usual class: inhibitors; hit rate 5.9% among 310,000; AID 504832; note: potency is the fitted concentration of half-maximal effect; % is set by controls: 0 for no effect and ±100 for the full control effect
#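 Cell-based growth assay: transgenic P. falciparum expressing firefly luciferase, cultured in red cells within RPMI 1640 containing 0.5% w/v Albumax, 24 mM bicarbonate and gentamycin. A drop in luciferase activity indicates inhibition.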
# Pf growth 96h = inhibits malaria parasite growth, 96 h | AID 504834 | P. falciparum luciferase reporter growth, 96 h | hit rate 6.9% among 320,000 | Potency, µM (highest dose often 28.7 µM), for the others: at the highest dose activity change, negative = inhibition, usual class: inhibitors; note: potency is the fitted concentration of half-maximal effect; % is set by controls: 0 for no effect and ±100 for the full control effect
#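 P. falciparum expressing integrated firefly luciferase, in erythrocytes at 2% hematocrit, 0.05% parasitemia, incubated with compounds 96 h at 37 C, 5% CO2. Growth inhibition read as loss of luminescence; two-generation exposure targets delayed-death apicoplast inhibitors.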
# Shiga toxin inh = blocks Shiga toxin action in Vero cells | Vero cells, Shiga toxin protein synthesis inhibition reporter | inhibition, % at 38.7 µM | hit rate 9.2% among 290,000 | AID 2315; in the data active = inhibition mostly above about 28%, no sharp cut-off; inactive = mostly below about 43%; note: 0% is about no effect
# Marburg entry inh = Marburg virus entry inhibition. hit rate 1.8% among 300,000. Potency, µM (series often up to 37.8 µM), inactives show top-dose activity change, negative = inhibition, most hits filed as inhibitors. Marburg virus pseudotyped entry inhibition, cell reporter; calls by dose curve; tested in HEK293 cells; note: potency is the fitted concentration of half-maximal effect; % is set by controls: 0 for no effect and ±100 for the full control effect
# * marks the source's active call; other numbers are inactive results; ? = inconclusive; nt = no result shown; + = active, no number; [ ] = dose if it differs, or a comment. Rows were chosen to be rich in hits. Some 19% of all compounds tested hit in one or more screens of this group. Unless noted, calls come from the whole dose curve; as a rule, active = well fitted inhibition curve with a large enough effect; inconclusive = small, poorly fitted or top-dose-only effect, or another doubt; inactive = no such curve, though single readings can be large or run the other way.
SMILES,Lassa entry inh,Cycloheximide cs,Pf growth 48h,Pf growth 96h,Shiga toxin inh,Marburg entry inh
CCCc1cc(C(=O)NNC(=S)NCC2CCCO2)cs1 (configuration not stated),3%,14*,15%,-26%,6,2%
O=C(Nc1cc(Sc2ccccn2)cc([N+](=O)[O-])c1)c1ccc(Cl)cc1,?,21*,?,?,57,?
CCOC(=O)C(CC)/C(C)=N\NC(=O)CCC(=O)Nc1ccc(Cl)cc1Cl (configuration not stated),nt,-2,8%,-2%,26,nt
S=C(NCCNC(=S)Nc1ccccc1)Nc1ccccc1,nt,2,-28%,?,nt,nt
NS(=O)(=O)c1cccc(NC(=O)c2cc(=O)c3ccccc3o2)c1,4%[46.1 µM],-1,17%,-2%,10,-7%[46.1 µM]
COc1cc(C(CCN2CCOCC2)c2c(OC)cc(OC)c3c2OC(=O)CC3c2ccc(N(C)C)cc2)cc(OC)c1OC (configuration not stated),nt,5,?,?,-21,nt
COc1cc(C(=O)Nc2cccc(-n3cnnn3)c2)cc(OC)c1OC,nt,-3,1%,0%,-10,nt
COc1ccc(CC(=O)O/N=C(\N)c2ccc(Br)cc2)cc1OC,nt,-3,?,0%,10,nt
Nc1ccc(/C=C/C(=O)c2ccco2)cc1,10%,69*,41%,-9%,+,43%
COc1nc2ccccc2nc1OC,nt,0,43%,5%,9,nt
O=C(NC1CCCCCC1)c1c(O)c2ccccc2[nH]c1=O,?,25*,?,6%,84*,?
O=c1oc2ccccc2c(Nc2ccc(O)cc2)c1[N+](=O)[O-],-27%,1,105%,?,-8,-21%
COc1cc(S(=O)(=O)N(Cc2ccc(C)cc2)C2CCCCC2)ccc1-n1cnnn1,?,9,5.9µM*,nt,-4,?
Cc1ccc(C(=O)COC(=O)CN2C(=O)C3C4CC(C(Br)C4Br)C3C2=O)cc1 (configuration not stated),10%[46.1 µM],-6,10%,?,-5,-6%[46.1 µM]
Cc1cc(C)cc(Nc2nc3c(S(=O)(=O)c4ccccc4)nnn3c3ccccc23)c1,-14%,-3,-2%,-4%,2,?
O=C1NC(=O)N(CCc2ccc(F)cc2)C(=O)/C1=C\C=C\c1ccccc1,nt,21*,29%,?,27,9%[46.1 µM]
c1ccc(-c2cnc(-c3cccnc3)o2)cc1,1%,49*,12%,75%,59,?
Cc1ccsc1/C=N/Nc1ncnc2nc[nH]c12,nt,42*,185%,234%,85*,nt
O=C(NCCc1ccccc1)c1ccc(Cl)c([N+](=O)[O-])c1,4%,64*,83%,30%,136*,3%
COCCN(C(=O)c1csnn1)C(C(=O)NC1CCCCC1)c1ccc(Cl)cc1 (configuration not stated),?,-3,-5%,-5%,3,?
O=C(Cn1ncc2c3ccccc3n(Cc3ccccc3)c2c1=O)NCCCN1CCCC1=O,-5%[46.1 µM],1,?,?,22,18%[46.1 µM]
O=C(CNC(=S)N(Cc1ccc(F)cc1)C1CCCCC1)NCC1CCCO1 (configuration not stated),-5%,7,?,?,-11,3%[46.1 µM]
CCN1C(=O)[C@H]2[C@@H](c3ccc(-c4ccc(C(C)=O)cc4)cc3)N3CCCC[C@@]3(C(=O)OC)[C@H]2C1=O,nt,nt,?,12µM*,nt,nt
CC(C)c1ccc(N(C(=O)c2ccco2)C(C(=O)NC2CCCC2)c2ccncc2)cc1 (configuration not stated),-16%,33*,42%,18%,73*,?
Cc1cccc2cc(CN(CC(C)C)S(=O)(=O)c3ccccc3)c(=O)[nH]c12,nt,-12,?,13µM*,-6,nt
SMILES,Lassa entry inh,Cycloheximide cs,Pf growth 48h,Pf growth 96h,Shiga toxin inh,Marburg entry inh
CC(=O)Nc1ccc2[nH]c3ccccc3c2c1,22%,-2,33%,31%,-2,26%
COc1ccc(C2CC(=O)Oc3c(C(CCN4CCOCC4)c4cc(OC)c(OC)c(OC)c4)c(OC)cc(OC)c32)cc1 (configuration not stated),nt,7,9.3µM*,?,-1,nt
O=C(NCc1ccco1)Nc1ccc(Br)cc1Cl,13%,48*,103%,94%,87*,-16%
Cc1cnc2c3c(cc(Cl)c2c1)-c1ccccc1S(=O)(=O)N3,nt,73*,nt,nt,54*,nt
C=CCN(c1ccc(C(=O)Nc2ccc3c(c2)OCO3)cc1)S(C)(=O)=O,2%,13*,?,-30%,32,22%[46.1 µM]
Cc1ccc(SCCNC(=S)Nc2cc(C)ccc2C)cc1,?,-1,nt,8.3µM*,-16,-28%
OCCN1C2=NCCCN2c2ccccc21,5%[46.1 µM],-5,0%,7.4µM*,-13,?
Cc1ccc(C(=O)Cn2ncsc2=N)cc1,20%,52*,115%,69%,127*,3%
CC(=O)N1CCc2cc(S(=O)(=O)NC(CC(C)C)C(=O)NCc3ccccc3Cl)ccc21 (configuration not stated),9%[46.1 µM],nt,nt,nt,nt,?
COc1ccc(N2CCN(C(=O)c3ccc(NS(=O)(=O)c4ccccc4)cc3)CC2)cc1,4%,20*,?,-23%,35,?
C/C(CCc1ccccc1)=N\NC(=O)COc1ccccc1C,nt,13,20%,50%,14,?
O=C(NCC1CCCO1)c1ccc2c(=O)n(Cc3ccco3)c(SCC(=O)N3CCCC3)nc2c1 (configuration not stated),-4%,-3,?,-5%,-13,-18%
COc1ccc(C2C(C(=O)c3cccs3)=C(O)C(=O)N2c2cccc(C)n2)cc1 (configuration not stated),12%,8,8%,30%,35,15%[46.1 µM]
OCC1CCCN2CCCCC12 (configuration not stated),nt,-1,nt,nt,-7,nt
O=C(Nc1cnc2ccccn2c1=O)c1ccc(Cl)cc1,6%,33*,110%,90%,113*,?
Cc1ccc(S(=O)(=O)Nc2ccc(Br)cc2C(NCC(=O)O)c2ccccc2)cc1 (configuration not stated),14%,2,-18%,-1%,16,-10%
COc1ccc(CCNC(=O)CN(Cc2ccc(Cl)cc2)S(C)(=O)=O)cc1OC,nt,-4,0%,15µM*,-7,nt
Fc1ccc(/C=C2\CCCC3=C2Nc2ncnn2C3c2ccc(F)cc2)cc1 (configuration not stated),?,-2,13µM*,?,-8,?
O=C(CN1CCN(S(=O)(=O)c2ccc(F)cc2)CC1)NCc1cccs1,-25%,nt,?,20%,nt,-5%[46.1 µM]
CC(C)=CC(=O)Nc1nc2ccc([N+](=O)[O-])cc2s1,26%,44*,?,11%,55*,?
COc1ccc(O)c(CNn2c(-c3ccc(Br)cc3)nc3ccccc3c2=O)c1,-20%,14,9.3µM*,-11%,23,-9%[46.1 µM]
COc1cccc(NC(=O)Cn2c(CCC(=O)O)ccc2-c2cccs2)c1,4%,11,15%,10%,-17,-4%[46.1 µM]
